Only some compounds are listed: those with a hit (about 2.9% of all), similar ones and a draw of the others.
Nrf2 activator – qHTS of Nrf2 Activators; 0.31% of 410,000 active; AID 624171, 2012; AREc32 ARE-luciferase reporter (MCF7-derived line), luminescence, 24 h; Potency, µM (top dose mostly 46.1 µM), actives largely listed as activators; note: nearly all actives have a fitted effect of over 65% in size
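Cells of the AREc32 ARE-luciferase line are plated in OPTI-MEM containing 5% FBS and left overnight at 37 deg C. Compounds are pinned in, incubation continues 24 hr, and firefly luciferase signal is then measured.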
Nrf2 inh – Nrf2 qHTS screen for inhibitors. Potency, µM (titrated, usually from 46 µM), most hits filed as inhibitors. 2.1% of 360,000 active. A549 ARE-Fluc reporter, luciferase luminescence, 18-24 h; note: nearly all actives have a fitted effect of over 60% in size
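Quantitative HTS in A549 cells stably bearing an antioxidant response element-firefly luciferase construct. Inhibition of Nrf2-driven transcription was scored by luminescence after 18-24 h of compound exposure at 37 °C.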
S2 tox – Viability Counterscreen for Primary qHTS for Inhibitors of ATXN expression | S2 cells (HEK-293 line with an ATXN2-luciferase reporter) viability, CellTiter-Fluor protease fluorescence, 24 h | Potency, µM (series often up to 56.7 µM), hits mostly cytotoxic | 0.49% of 400,000 active; note: nearly all actives have a fitted effect of over 40% in size
A549 tox – Nrf2 qHTS screen for inhibitors: counterscreen for cytotoxicity | A549 ARE-Fluc cells, CellTiter-Fluor viability, 18-24 h | Potency, µM (top dose mostly 46 µM), most hits filed as inhibitors | 0.16% of 390,000 active
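A549 ARE_Fluc cells in 5% FBS OPTI-MEM were exposed to compounds in concentration-response for 18-24 h at 37 deg C. Viability was read by CellTiter-Fluor fluorescence (Ex 405/Em 525) after 30 min, before the luciferase read.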
ATXN2 expr inh – Primary qHTS for Inhibitors of ATXN expression | HEK-293 ATXN2-luciferase reporter, luminescence, 24 h | Potency, µM (top dose mostly 57 µM), usual class: inhibitors | 0.72% of 360,000 active | AID 1745845, 2022; note: nearly all actives have a fitted effect of over 55% in size
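ATXN2-luciferase reporter cells (luciferase flanked by upstream and downstream ATXN2 gene portions) were treated 24 h at 37 °C with compounds at up to 57 uM. SteadyGlo luminescence gave expression; GF-AFC fluorescence gave viability.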
Large screens that a line does not name were inactive; ! = not active in a repeat. Calls come from the whole dose curve; as a rule, active = well fitted curve in the direction sought with a large enough effect; inconclusive = small, poorly fitted or top-dose-only effect, or another doubt; inactive = no such curve, though single readings can be large; an effect the other way counts as inactive or inconclusive.

Cc1ccc(C)c(NS(=O)(=O)c2ccc3c(c2)Cc2cc(S(=O)(=O)Nc4cc(C)ccc4C)ccc2-3)c1	Nrf2 inh 13µM
CCCNC(=O)c1ccc2c(=O)c(O)c(-c3ccc(C)cc3)[nH]c2c1	ATXN2 expr inh inconclusive (no result: S2 tox)
Cc1ccc(-n2nnnc2SCn2nnc3ccccc3c2=O)c(C)c1	Nrf2 inh 9.2µM, A549 tox inconclusive
COc1ccc(CCNC(=O)c2cc3c(s2)-c2c(C)cccc2OC3)c(OC)c1	Nrf2 inh 20.6µM
Cn1cc(CN2CCC(C(=O)NC(c3ccc(-c4ccccc4)cc3)c3cnccn3)CC2)c2ccccc21 (stereo not drawn)	S2 tox 20µM (no result: Nrf2 inh, A549 tox)
CCN(CC)CCNC(=O)c1ccc2c(=O)n3nc(Nc4ccccc4OC)sc3nc2c1	Nrf2 inh inconclusive, S2 tox inconclusive, A549 tox 15µM, ATXN2 expr inh 16µM
Clc1ccc(OCc2nnc(SCc3nc4ccccc4[nH]3)n2Cc2ccco2)cc1	Nrf2 inh 18µM, A549 tox inconclusive
Cc1ccc(S(=O)(=O)N2CCCC2CNC(=O)C(=O)Nc2ccc(F)cc2)cc1 (stereo not drawn)	Nrf2 inh 13µM
COc1ccc(N(CC(=O)N2CCOCC2)S(C)(=O)=O)c(OC)c1	none
CC(OC(=O)/C=C/c1ccco1)C(=O)Nc1cccc([N+](=O)[O-])c1 (stereo not drawn)	Nrf2 activator inconclusive, Nrf2 inh inconclusive
COc1ccc(C(=O)/C=C/c2ccc(OC)c(Cn3nnc4ccccc43)c2)cc1	Nrf2 inh 20.6µM, A549 tox inconclusive
COc1ccccc1NS(=O)(=O)c1cccc(NC(=O)c2sc3ccccc3c2Cl)c1	Nrf2 inh 9.2µM
CC(=O)Nc1nc(NC(=O)C(Cl)(Cl)Cl)n(-c2ccccc2)n1	none
Cc1ccc(Oc2c(C)nc(-c3ccccc3)[nH]c2=O)cc1	Nrf2 inh inconclusive
Cc1noc(C)c1COc1ccccc1C(=O)NNC(=O)c1ccc(F)cc1	none (no result: ATXN2 expr inh)
CN1CCN(C(=O)C2=C[C@@H](c3csc4ccccc34)C[C@@H](OCCCCO)O2)CC1	none
S=C(Nc1ccccc1)N1CCC(Cc2ccccc2)CC1	Nrf2 inh 16µM
O=C(c1ccccc1)N1CCN(C(=O)c2ccc([N+](=O)[O-])cc2)CC1	Nrf2 inh inconclusive
Cc1ccccc1C(=O)Nc1cccc(C(=O)N/N=C/c2cc(Cl)cc([N+](=O)[O-])c2O)c1	Nrf2 inh inconclusive, ATXN2 expr inh 22.4µM
COc1ccc(C2=CC(c3ccc(F)cc3)n3nnnc3N2)cc1 (stereo not drawn)	none (no result: S2 tox)
COc1cccc(NC(=S)NCc2ccccc2)c1	Nrf2 inh inconclusive (no result: ATXN2 expr inh)
CN1C(=O)/C(=C2/C=Cc3ccccc3N2CCCS(=O)(=O)O)SC1=S	S2 tox 16µM, A549 tox 21µM
O=C(Cc1ccc(Cl)cc1)SCc1ccccc1	none
O=C(CSc1ccccn1)Nc1ccc(NC(=O)CSc2ccccn2)cc1	Nrf2 inh inconclusive
CCOc1ccc(CCN2C(=O)C(=O)N([C@@H](Cc3ccc(O)cc3)CN3CCC[C@H]3CN3C(=O)C(=O)NC[C@@H]3Cc3ccccc3)C[C@@H]2Cc2ccc(O)cc2)cc1	none (no result: Nrf2 inh, A549 tox)
O=C(Nc1ccc(F)cc1F)c1csc(-c2cccs2)n1	Nrf2 activator 10µM, Nrf2 inh inconclusive
O=C(NC(Nc1nc2ccc([N+](=O)[O-])cc2s1)(C(F)(F)F)C(F)(F)F)c1ccccc1Cl	Nrf2 inh 1.8µM, S2 tox inconclusive, A549 tox 5.8µM, ATXN2 expr inh inconclusive
O=C(/C=C/Nc1ccccc1C(F)(F)F)c1ccco1	Nrf2 activator 1.78µM, Nrf2 inh inconclusive
CC(=O)c1ccc(N2CCN(c3ncnc4c3nc3n4CCCC3)CC2)cc1	Nrf2 inh 23µM (no result: S2 tox, ATXN2 expr inh)
O=[N+]([O-])c1c(Nc2cccc(O)c2)cc(Cl)c2nonc12	Nrf2 inh inconclusive, S2 tox 10µM, A549 tox inconclusive, ATXN2 expr inh inconclusive
CCOC(=O)c1ccc(N2C(=O)c3n[nH]c(-c4cccs4)c3C2c2ccc(OCC)cc2)cc1 (stereo not drawn)	Nrf2 inh inconclusive, S2 tox inconclusive, ATXN2 expr inh inconclusive
CCN1CCN(CCNC(=O)c2ccc(/C=C3/Sc4ccccc4N(Cc4cccc(Cl)c4)C3=O)cc2)CC1	Nrf2 inh inconclusive, S2 tox 28.2µM, A549 tox inconclusive, ATXN2 expr inh 25.1µM
COc1ccccc1/C=C/C(=O)N1CCN(S(=O)(=O)c2cc(C)ccc2C)CC1	Nrf2 inh 16.4µM, S2 tox inconclusive (no result: ATXN2 expr inh)
CN(C)c1ccc(CNS(=O)(=O)c2csc(C(N)=O)c2)cc1	Nrf2 inh inconclusive (no result: ATXN2 expr inh)
COC(=O)c1cc(C)nc(Nc2nc(C(N)Cc3ccc(Cl)cc3)cs2)n1 (stereo not drawn)	none (no result: Nrf2 inh, A549 tox)
O=C(COc1cccc(Cl)c1)NCC(c1cccs1)N1CCOCC1 (stereo not drawn)	Nrf2 inh inconclusive
O=C(Nc1ccn(Cc2c(F)c(F)cc(F)c2F)n1)c1ccc(COc2ccccc2Cl)cc1	Nrf2 inh 21µM
CCN(C(=O)C1CCN(c2ncnc3c2nc2n3CCCCC2)CC1)c1cccc(Cl)c1	none (no result: S2 tox, ATXN2 expr inh)
COc1cc(-c2coc3c(C(=O)NCc4ccc(N(C)C)cc4)cccc23)ccc1O	S2 tox inconclusive, ATXN2 expr inh inconclusive (no result: Nrf2 inh, A549 tox)
O=C(Nc1ccc(F)cc1F)c1cc(Cl)sc1Cl	Nrf2 activator 14µM, Nrf2 inh inconclusive (no result: S2 tox)
O=C(Nc1cccc2nsnc12)c1ccc2c(c1)OCO2	Nrf2 inh inconclusive
CCC(CC)=NNc1cccc([N+](=O)[O-])c1	S2 tox inconclusive
COc1ccc(-c2cc(C)no2)cc1S(=O)(=O)Nc1cccc(C)c1	Nrf2 inh 23.1µM
CC1CCN(C(=O)N2c3ccccc3Sc3ccccc32)CC1	none (no result: Nrf2 inh)
Cc1cc(C)nc(-n2nc(C)c3c2N(C)C(=O)CC3c2ccc(Cl)cc2)n1 (stereo not drawn)	none
Nc1ncccc1OCc1cccc(C(F)(F)F)c1	Nrf2 inh 16µM, A549 tox inconclusive
COc1ccccc1C(=O)NCCCNC(=O)c1cnccn1	none
Cc1noc(-c2ccc(N(C)Cc3ccccc3)c([N+](=O)[O-])c2)n1	Nrf2 inh inconclusive
